# Measured values from the supplement of paper PMC10037445.
# The full ranking holds about 2,900 compounds; the median of “NF-kB SEAP reporter activity, fold change vs agonist alone” is about 0.99, and the highest 2% start at about 2.6. Many of the other results were omitted from the sample, so the highest values are more common in it than they were.
# Legend:
# RAW-Dual [1] = test: NF-kB SEAP reporter activity, fold change vs agonist alone; higher = enhanced NF-kB activity; conditions: library stock concentration (final ~1000-fold dilution): 10 mM
# Method in brief: (§1)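 RAW-Dual macrophages were seeded in DMEM at 50,000 cells/well in 384-well plates, given 50 nL of library stock by pin tool, and given a PRR agonist 1 h later. Plates were held at 37 °C, 5% CO2 for 20 hours, after which supernatant was read for IRF by QuantiLuc luminescence and for NF-κB by QuantiBlue absorbance at 620 nm. Reporter activity is expressed as fold change over wells that received agonist alone. A well was called cytotoxic when IncuCyte confluency fell below 70% of agonist controls in both mask sets.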
# RAW-Dual [2] = test: NF-kB SEAP reporter activity, fold change vs agonist alone; cytotoxicity flag (confluency mask): not cytotoxic; higher = enhanced NF-kB activity
# Method in brief: as §1
# [3] = agonist: ODN 1826 (TLR9) 0.5 ug/mL
# [4] = agonist: Pam2CSK4 (TLR2/6) 0.1 ug/mL
# [5] = agonist: Pam3CSK4 (TLR2/1) 0.1 ug/mL
# [6] = cytotoxicity flag (confluency mask): not cytotoxic, agonist: Imiquimod (TLR7) […]
# [7] = cytotoxicity flag (confluency mask): not cytotoxic, agonist: MPLA (TLR4) […]
compound,measurement,setting,value
CNCCCC1c2ccccc2C=Cc2ccccc21.Cl,NF-kB SEAP reporter activity,"RAW-Dual [1]; cytotoxicity flag (confluency mask): cytotoxic (confluency <70% of control), agonist: Imiquimod (TLR7) […]",1.28
same,NF-kB SEAP reporter activity,"RAW-Dual [1]; cytotoxicity flag (confluency mask): cytotoxic (confluency <70% of control), agonist: MPLA (TLR4) […]",1.62
O=C(CCNNC(=O)c1ccncc1)NCc1ccccc1 (library stock concentration (final ~1000-fold dilution): 10 mM),NF-kB SEAP reporter activity,RAW-Dual [2]; agonist: LPS (TLR4) 0.1 ug/mL,0.997
same,NF-kB SEAP reporter activity,RAW-Dual [2]; [3],1.03
same,NF-kB SEAP reporter activity,RAW-Dual [2]; [4],0.962
same,NF-kB SEAP reporter activity,RAW-Dual [2]; [5],0.955
O=C(CCNNC(=O)c1ccncc1)NCc1ccccc1,NF-kB SEAP reporter activity,RAW-Dual [1]; [6],0.939
same,NF-kB SEAP reporter activity,RAW-Dual [1]; [7],1
CCCCNNC(=O)c1ccc(Br)cc1 (library stock concentration (final ~1000-fold dilution): 10 mM),NF-kB SEAP reporter activity,RAW-Dual [2]; agonist: LPS (TLR4) 0.1 ug/mL,3.15
same,NF-kB SEAP reporter activity,RAW-Dual [2]; [3],2.18
same,NF-kB SEAP reporter activity,RAW-Dual [2]; [4],0.64
same,NF-kB SEAP reporter activity,RAW-Dual [2]; [5],0.656
CCCCNc1ccc(C(=O)OCCN(C)C)cc1.Cl (library stock concentration (final ~1000-fold dilution): 10 mM),NF-kB SEAP reporter activity,RAW-Dual [2]; agonist: LPS (TLR4) 0.1 ug/mL,1.38
same,NF-kB SEAP reporter activity,RAW-Dual [2]; [3],0.759
same,NF-kB SEAP reporter activity,RAW-Dual [2]; [4],1.13
same,NF-kB SEAP reporter activity,RAW-Dual [2]; [5],1.17
CCCCNc1ccc(C(=O)OCCN(C)C)cc1.Cl,NF-kB SEAP reporter activity,RAW-Dual [1]; [6],0.843
same,NF-kB SEAP reporter activity,RAW-Dual [1]; [7],1.04
CCCCNNC(=O)c1ccc(Br)cc1,NF-kB SEAP reporter activity,RAW-Dual [1]; [6],1.95
same,NF-kB SEAP reporter activity,RAW-Dual [1]; [7],2.28
CS(=O)(=O)n1cc2c(n1)CN(C1COC(c3cc(F)ccc3F)C(N)C1)C2 (stereo not given) (library stock concentration (final ~1000-fold dilution): 10 mM),NF-kB SEAP reporter activity,RAW-Dual [2]; agonist: LPS (TLR4) 0.1 ug/mL,1.1
same,NF-kB SEAP reporter activity,RAW-Dual [2]; [3],0.91
same,NF-kB SEAP reporter activity,RAW-Dual [2]; [4],1
same,NF-kB SEAP reporter activity,RAW-Dual [2]; [5],0.974
CS(=O)(=O)n1cc2c(n1)CN(C1COC(c3cc(F)ccc3F)C(N)C1)C2 (stereo not given),NF-kB SEAP reporter activity,RAW-Dual [1]; [6],0.931
same,NF-kB SEAP reporter activity,RAW-Dual [1]; [7],1.03
O=C(NCCN1CCOCC1)c1ccc(Cl)cc1 (library stock concentration (final ~1000-fold dilution): 10 mM),NF-kB SEAP reporter activity,RAW-Dual [2]; agonist: LPS (TLR4) 0.1 ug/mL,1.32
same,NF-kB SEAP reporter activity,RAW-Dual [2]; [3],1.86
same,NF-kB SEAP reporter activity,RAW-Dual [2]; [4],1.18
same,NF-kB SEAP reporter activity,RAW-Dual [2]; [5],1.17
Cc1ccc(-n2nc(C(C)(C)C)cc2NC(=O)Nc2ccc(OCCN3CCOCC3)c3ccccc23)cc1 (library stock concentration (final ~1000-fold dilution): 10 mM),NF-kB SEAP reporter activity,RAW-Dual [2]; agonist: LPS (TLR4) 0.1 ug/mL,0.477
same,NF-kB SEAP reporter activity,RAW-Dual [2]; [3],0.449
same,NF-kB SEAP reporter activity,RAW-Dual [2]; [4],0.129
same,NF-kB SEAP reporter activity,RAW-Dual [2]; [5],0.226
Cc1ccc(-n2nc(C(C)(C)C)cc2NC(=O)Nc2ccc(OCCN3CCOCC3)c3ccccc23)cc1,NF-kB SEAP reporter activity,RAW-Dual [1]; [6],0.455
same,NF-kB SEAP reporter activity,RAW-Dual [1]; [7],0.804
O=C(Cc1ccc(-c2ccc(OCCN3CCOCC3)cc2)cn1)NCc1ccccc1 (library stock concentration (final ~1000-fold dilution): 10 mM),NF-kB SEAP reporter activity,RAW-Dual [2]; agonist: LPS (TLR4) 0.1 ug/mL,4.55
same,NF-kB SEAP reporter activity,RAW-Dual [2]; [3],3.36
same,NF-kB SEAP reporter activity,RAW-Dual [2]; [4],2
same,NF-kB SEAP reporter activity,RAW-Dual [2]; [5],2.39
O=C(Cc1ccc(-c2ccc(OCCN3CCOCC3)cc2)cn1)NCc1ccccc1,NF-kB SEAP reporter activity,RAW-Dual [1]; [6],2.63
same,NF-kB SEAP reporter activity,RAW-Dual [1]; [7],2.26
O=C(NCCN1CCOCC1)c1ccc(Cl)cc1,NF-kB SEAP reporter activity,RAW-Dual [1]; [6],1.74
same,NF-kB SEAP reporter activity,RAW-Dual [1]; [7],1.82
C=CC(=O)N1CC(Nc2ncnc3[nH]ccc23)CCC1C (stereo not given) (library stock concentration (final ~1000-fold dilution): 10 mM),NF-kB SEAP reporter activity,RAW-Dual [2]; agonist: LPS (TLR4) 0.1 ug/mL,0.655
same,NF-kB SEAP reporter activity,RAW-Dual [2]; [3],0.682
same,NF-kB SEAP reporter activity,RAW-Dual [2]; [4],0.56
same,NF-kB SEAP reporter activity,RAW-Dual [2]; [5],0.738
C=CC(=O)N1CC(Nc2ncnc3[nH]ccc23)CCC1C (stereo not given),NF-kB SEAP reporter activity,RAW-Dual [1]; [6],0.572
same,NF-kB SEAP reporter activity,RAW-Dual [1]; [7],0.785
